Reference: the supplement of paper PMC6089552
About 300 (9.4%) of roughly 3,200 compounds showed activity. What follows is part of a selection rich in actives, with near analogues and random picks from the rest.

Test system: A673/TR/shEF
Assay: cell viability (LOESS-normalised, relative to median of negative controls) (log2 ratio); higher = more viable cells (less compound effect), active = hit call of the paper (over 3 MAD below the median)
Conditions: treatment time: 72 h
Outline: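 A673/TR/shEF Ewing sarcoma cells were plated at 1,500 per well in 384-well plates and cultured with or without doxycycline, added 24 h before compounds, to induce EWS-FLI1 shRNA knockdown. Library compounds at two or more concentrations, alongside DMSO controls, were applied for three days. Cell viability was measured by CellTiter-Glo luminescence on an Envision reader. Readings were LOESS-corrected per plate, divided by the median of negative controls and log2-transformed, and hits were wells lying at least three median absolute deviations from the median of all screened wells.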

[1] = 0.25 µM, library screen: screen2, EWS-FLI1 expression: high (no doxycycline)
[2] = 0.25 µM, library screen: screen2, EWS-FLI1 expression: low (doxycycline-induced shRNA knockdown)
[3] = 2.5 µM, library screen: screen2, EWS-FLI1 expression: high (no doxycycline)
[4] = 2.5 µM, library screen: screen2, EWS-FLI1 expression: low (doxycycline-induced shRNA knockdown)
[5] = 0.25 µM, library screen: screen1, EWS-FLI1 expression: high (no doxycycline)
[6] = 0.25 µM, library screen: screen1, EWS-FLI1 expression: low (doxycycline-induced shRNA knockdown)
[7] = 2.5 µM, library screen: screen1, EWS-FLI1 expression: high (no doxycycline)
[8] = 2.5 µM, library screen: screen1, EWS-FLI1 expression: low (doxycycline-induced shRNA knockdown)

Measured: cell viability (log2)

CC(O)C(C)OC(=O)[C@@H]1C[C@@H]2c3cccc4c3c(cn4C(C)C)C[C@H]2N(C)C1 (some centres undefined)
inactive: [1] 0.174 | [2] 0.171 | [3] 0.12 | [4] 0.112

NCCc1cccc(O)c1
inactive: [5] 0.0584 | [6] 0.0834 | [7] 0.0622 | [8] 0.0348

CN1CC[C@@]2(C)c3cc(O)ccc3N(C)C12 (some centres undefined)
inactive: [1] 0.117 | [2] 0.0622 | [3] 0.072 | [4] 0.0674

CNNC
inactive: 0.025 µM, library screen: screen2, EWS-FLI1 expression: high (no doxycycline) 0.186 | 0.025 µM, library screen: screen2, EWS-FLI1 expression: low (doxycycline-induced shRNA knockdown) 0.0401 | [5] 0.136 | [6] 0.152 | [1] 0.206 | [2] 0.035 | [7] 0.115 | [8] 0.131 | [3] 0.112 | [4] 0.0817 | 25 µM, library screen: screen2, EWS-FLI1 expression: high (no doxycycline) 0.239 | 25 µM, library screen: screen2, EWS-FLI1 expression: low (doxycycline-induced shRNA knockdown) 0.143

Nc1ncnc2c1ncn2[C@@H]1O[C@H](COP(=O)(O)CP(=O)(O)OP(=O)([O-])[O-])[C@H](O)C1O.[Li+].[Li+] (some centres undefined)
inactive: [1] 0.132 | [2] 0.0925 | [3] 0.106 | [4] 0.143

N[C@@H](Cn1ccc(=O)[nH]c1=O)C(=O)O
inactive: [1] 0.256 | [2] -0.00427 | [3] 0.176 | [4] 0.041

CNC(=O)O/N=C/C(C)(C)SC
inactive: [5] 0.0387 | [6] 0.0491 | [7] 0.106 | [8] 0.0724

C[C@@H]1OC(=O)[C@H]2C[C@H]3CCCC[C@@H]3[C@@H](/C=C/[C@@H]3CCC[C@@H](C)N3C)[C@@H]12
inactive: [1] 0.0803 | [2] 0.0731 | [3] 0.143 | [4] 0.0419

c1cncc(C2CCCCN2)c1 (centres undefined)
inactive: [5] 0.0408 | [6] -0.0074 | [7] 0.145 | [8] 0.0957

CC(=O)Oc1c2c(c(CC=C(C)C)c3c1C(=O)C1=C[C@@H]4CC5C(C)(C)OC(C/C=C(\C)C(=O)O)(C4=O)[C@@]15O3)OC(C)(CCC=C(C)C)C=C2 (some centres undefined)
inactive: [5] 0.0664 | [6] 0.0597 | [7] -0.0173 | [8] 0.269

CC(C)=CCCC1(C)C=Cc2c(O)c3c(c(CC=C(C)C)c2O1)OC12C(=CC4CC1C(C)(C)OC2(CC=C(C)C(=O)O)C4O)C3=O (centres undefined)
active: [7] -0.137
0.307: [8]
inactive: [5] 0.1 | [6] 0.0956

CC(C)=CCCC1(C)C=Cc2c(O)c3c(c(CC=C(C)C)c2O1)OC12C(CC4CC1C(C)(C)OC2(C/C=C(/C)C(=O)O)C4O)C3=O (centres undefined)
inactive: [5] 0.0661 | [6] 0.00238 | [7] 0.127 | [8] 0.0888

COC(=O)/C(C)=C\CC12OC(C)(C)C3CC(C=C4C(=O)c5c(OC)c6c(c(CC=C(C)C)c5OC431)OC(C)(CCC=C(C)C)C=C6)C2=O (centres undefined)
active: [7] -4.2 | [8] -3.74
inactive: [5] 0.0497 | [6] 0.135

CC(C)=CCC[C@]1(C)C=Cc2c(O)c3c(c(CC=C(C)C)c2O1)O[C@]12C(=C[C@@H]4C[C@H]1C(C)(C)O[C@@]2(C/C=C(/C)C(=O)O)C4=O)C3=O
active: [7] -1.16
inactive: [5] -0.0514 | [6] 0.129 | [8] -0.0142

COc1cccc(CN2CCN(Cc3ccccc3OC)CC2)c1
inactive: [5] 0.108 | [6] 0.0202 | [7] 0.149 | [8] -0.0141

COc1cc2c(cc1-c1cc3cc4ccoc4cc3oc1=O)OCO2
inactive: [5] 0.0215 | [6] -0.011 | [7] 0.0285 | [8] 0.107

CN1[C@H]2CC(OC(=O)C(CO)c3ccccc3)C[C@H]1[C@H]1O[C@H]12 (some centres undefined)
inactive: 0.103 µM, library screen: screen3, EWS-FLI1 expression: high (no doxycycline) 0.0178 | 0.103 µM, library screen: screen3, EWS-FLI1 expression: low (doxycycline-induced shRNA knockdown) 0.0286 | [5] 0.0614 | [6] 0.0379 | [1] 0.0402 | [2] 0.0538 | 0.308 µM, library screen: screen3, EWS-FLI1 expression: high (no doxycycline) 0.0468 | 0.308 µM, library screen: screen3, EWS-FLI1 expression: low (doxycycline-induced shRNA knockdown) 0.0486 | 0.926 µM, library screen: screen3, EWS-FLI1 expression: high (no doxycycline) 0.057 | 0.926 µM, library screen: screen3, EWS-FLI1 expression: low (doxycycline-induced shRNA knockdown) 0.0457 | [7] 0.101 | [8] 0.113 | [3] 0.0967 | [4] 0.105 | 2.8 µM, library screen: screen3, EWS-FLI1 expression: high (no doxycycline) 0.00477 | 2.8 µM, library screen: screen3, EWS-FLI1 expression: low (doxycycline-induced shRNA knockdown) 0.0597 | 8.3 µM, library screen: screen3, EWS-FLI1 expression: high (no doxycycline) 0.0173 | 8.3 µM, library screen: screen3, EWS-FLI1 expression: low (doxycycline-induced shRNA knockdown) 0.0298 | 25 µM, library screen: screen3, EWS-FLI1 expression: high (no doxycycline) -0.0119 | 25 µM, library screen: screen3, EWS-FLI1 expression: low (doxycycline-induced shRNA knockdown) 0.114

CCNc1nc(Cl)nc(NCC)n1
inactive: [5] 0.0934 | [6] -0.0122 | [7] 0.0949 | [8] 0.0079

c1ccc2c(c1)sc1ccccc12
inactive: [5] 0.0739 | [6] 0.0613 | [7] 0.158 | [8] 0.198

CCOP(=S)(OCC)SCSP(=S)(OCC)OCC
inactive: [5] 0.0176 | [6] 0.0157 | [7] 0.0447 | [8] 0.0694
